In paper PMC8384837, “Expanding the binding specificity for RNA recognition by a PUF domain” one finds binding signal data, which are given here for six sequences.

One assay has as its target PUM1 PUF domain R5-WHG (Homo sapiens, UniProt Q14671 828-1176, C1007W;R1008H;Q1011G). Nature of the assay: yeast three-hybrid, YBZ-1, SC-Leu-His + 0.5 mM 3-AT, 4 days. To be noted: tags: N-Gal4 AD-HA kept; label: inside an RPR1-promoter hybrid RNA with tandem MS2 sites; ssRNA. The procedure, abridged:
(§1)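 A centromeric plasmid in strain YBZ-1 co-expressed Pumilio-1 PUF domain libraries, randomized at the three base-contacting residues of each repeat, with matching RNA elements; the strain carries a LexA–MS2 coat fusion and a HIS3 reporter. After four days on SC-Leu (input) or SC-Leu-His + 0.5 mM 3-AT (selection), the repeat regions were PCR-amplified and Illumina-sequenced. The interaction score is the log change in variant frequency from input to selection, using log2 and a pseudocount of 1 where absent.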
As to “GGCUAGAACUAGUGGAUCCCCCGGCGCCCGGCGGCUCGAGCCCGGGUAAGUGUGAAUAGUCUGCAUGCCGCCGGGCGCCAUGCCUGCAGGUCGACUCUAGAAAACAUG”, the binding signal is 2.58 log2 enrichment (interaction score).
Take “GGCUAGAACUAGUGGAUCCCCCGGCGCCCGGCGGCUCGAGCCCGGGUAAGUGUCAAUAGUCUGCAUGCCGCCGGGCGCCAUGCCUGCAGGUCGACUCUAGAAAACAUG”: the binding signal was 2.14 log2 enrichment (interaction score).
On the same count and under the same terms, the same measure for “GGCUAGAACUAGUGGAUCCCCCGGCGCCCGGCGGCUCGAGCCCGGGUAAGUGUUAAUAGUCUGCAUGCCGCCGGGCGCCAUGCCUGCAGGUCGACUCUAGAAAACAUG”: 4.56 log2 enrichment (interaction score).

The next assay addresses PUM1 PUF domain R3-GRA (Homo sapiens, UniProt Q14671 828-1176, C935G;Q939A). The description is as above. To be noted: tags: N-Gal4 AD-HA kept; label: inside an RPR1-promoter hybrid RNA with tandem MS2 sites; ssRNA. The method, boiled down: as §1
On to “GGCUAGAACUAGUGGAUCCCCCGGCGCCCGGCGGCUCGAGCCCGGGUAAGUGUAAGUAGUCUGCAUGCCGCCGGGCGCCAUGCCUGCAGGUCGACUCUAGAAAACAUG”, for which the binding signal is 1.12 log2 enrichment (interaction score).
Consider “GGCUAGAACUAGUGGAUCCCCCGGCGCCCGGCGGCUCGAGCCCGGGUAAGUGUAAAUAGUCUGCAUGCCGCCGGGCGCCAUGCCUGCAGGUCGACUCUAGAAAACAUG”, for which the binding signal was 2.35 log2 enrichment (interaction score).
On the same count and under the same terms, the same measure for “GGCUAGAACUAGUGGAUCCCCCGGCGCCCGGCGGCUCGAGCCCGGGUAAGUGUAAUUAGUCUGCAUGCCGCCGGGCGCCAUGCCUGCAGGUCGACUCUAGAAAACAUG”: 0.97 log2 enrichment (interaction score).

In the next assay the target is PUM1 PUF domain R5-GRH (Homo sapiens, UniProt Q14671 828-1176, C1007G;Q1011H). Described as above. To be noted: tags: N-Gal4 AD-HA kept; label: inside an RPR1-promoter hybrid RNA with tandem MS2 sites; ssRNA. The method, boiled down: as §1
Consider “GGCUAGAACUAGUGGAUCCCCCGGCGCCCGGCGGCUCGAGCCCGGGUAAGUGUCAAUAGUCUGCAUGCCGCCGGGCGCCAUGCCUGCAGGUCGACUCUAGAAAACAUG”, for which the binding signal was 2.47 log2 enrichment (interaction score).
The same measure, in the same setting: the result for “GGCUAGAACUAGUGGAUCCCCCGGCGCCCGGCGGCUCGAGCCCGGGUAAGUGUUAAUAGUCUGCAUGCCGCCGGGCGCCAUGCCUGCAGGUCGACUCUAGAAAACAUG” reads 4.85 log2 enrichment (interaction score).
On the same count and under the same terms, the same measure for “GGCUAGAACUAGUGGAUCCCCCGGCGCCCGGCGGCUCGAGCCCGGGUAAGUGUAAAUAGUCUGCAUGCCGCCGGGCGCCAUGCCUGCAGGUCGACUCUAGAAAACAUG”: 3.97 log2 enrichment (interaction score).
